Measured values reported in PubChem BioAssay (NCI).
The panel holds about 83,000 compounds, 20% with a hit somewhere; the sample as a whole holds those more often.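 Step 1: grow cells in 96-well plates. Step 2: add test compound at a single concentration. Step 3: incubate 48 h. Step 4: record percent growth.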 Active and inactive are the calls of the source. How the source made its calls: active means growth percent below 10; inactive means the rest.

Assays:
Assay in all cases: NCI-60 one-dose screen, 48 h (100 = growth as untreated, 0 = no growth, -100 = all killed)
Settings in all cases: 10 µM unless noted
NCI-H23 lung = system: NCI-H23 lung
NCI-H226 lung = system: NCI-H226 lung
NCI-H322M lung = system: NCI-H322M lung
HOP-62 NSCLC = system: HOP-62 NSCLC
NCI-H460 lung = system: NCI-H460 lung
HOP-92 NSCLC = system: HOP-92 NSCLC
NCI-H522 lung = system: NCI-H522 lung
A549/ATCC NSCLC = system: A549/ATCC NSCLC
786-0 renal = system: 786-0 renal
COLO 205 colon = system: COLO 205 colon
DU-145 prostate = system: DU-145 prostate
K-562 leukemia = system: K-562 leukemia
MALME-3M melanoma = system: MALME-3M melanoma
MDA-MB-231 breast = system: MDA-MB-231 breast
RXF 393 renal = system: RXF 393 renal
SF-268 CNS = system: SF-268 CNS
SF-295 CNS = system: SF-295 CNS
SF-539 CNS = system: SF-539 CNS
UACC-257 melanoma = system: UACC-257 melanoma
M14 melanoma = system: M14 melanoma

Measured: growth

FC(F)(F)CN1CCN(CCn2c(C(F)(F)F)cc3c(Cl)ncnc32)CC1
active: NCI-H322M lung -22.9% | NCI-H460 lung -41.2% | NCI-H522 lung -79.3% | K-562 leukemia -20.3% | MDA-MB-231 breast -35.6% | SF-268 CNS -18.5% | M14 melanoma -66.7%
inactive: NCI-H23 lung 16.5% | NCI-H226 lung 86.7% | HOP-62 NSCLC 40.2% | HOP-92 NSCLC 72.2% | A549/ATCC NSCLC 98.8% | 786-0 renal 84.6% | COLO 205 colon 70.5% | DU-145 prostate 30.9% | MALME-3M melanoma 77.3% | RXF 393 renal 59.7% | SF-295 CNS 67.1% | SF-539 CNS 66.6% | UACC-257 melanoma 45.7%

CN1C(=O)/C(=C\C(=O)c2cc3ccccc3oc2=O)c2ccccc21
active: NCI-H522 lung -68.8%
inactive: NCI-H23 lung 46.3% | NCI-H226 lung 75.4% | NCI-H322M lung 98.7% | HOP-62 NSCLC 54.4% | NCI-H460 lung 92.1% | HOP-92 NSCLC 64.3% | A549/ATCC NSCLC 78.3% | 786-0 renal 80.7% | COLO 205 colon 52.2% | DU-145 prostate 71.1% | K-562 leukemia 25.6% | MALME-3M melanoma 43.2% | MDA-MB-231 breast 58.7% | RXF 393 renal 30.5% | SF-268 CNS 77.4% | SF-295 CNS 97.3% | SF-539 CNS 54% | UACC-257 melanoma 91.9% | M14 melanoma 58.7%

COc1ccc(N=Nc2c(N)nn3c(-c4ccc5c(c4)C=S=C5)ccnc23)cc1
active: HOP-92 NSCLC 4.83% | NCI-H522 lung -12.6%
inactive: NCI-H23 lung 27% | NCI-H226 lung 22.8% | NCI-H322M lung 49.1% | HOP-62 NSCLC 42.5% | NCI-H460 lung 35.3% | A549/ATCC NSCLC 43% | 786-0 renal 55.7% | COLO 205 colon 54.8% | DU-145 prostate 35.4% | K-562 leukemia 15.4% | MALME-3M melanoma 43.9% | MDA-MB-231 breast 25% | RXF 393 renal 12.2% | SF-268 CNS 67.7% | SF-295 CNS 33.8% | SF-539 CNS 22.6% | UACC-257 melanoma 85.3% | M14 melanoma 58.9%

COC(=O)c1cc(C(=O)C(C)(C)C)n2c3ccccc3c3ccccc3c12
inactive: NCI-H23 lung 92.4% | NCI-H226 lung 100% | NCI-H322M lung 102% | HOP-62 NSCLC 132% | NCI-H460 lung 106% | HOP-92 NSCLC 63.2% | NCI-H522 lung 103% | A549/ATCC NSCLC 115% | 786-0 renal 93% | COLO 205 colon 112% | DU-145 prostate 97.4% | K-562 leukemia 77.1% | MALME-3M melanoma 109% | MDA-MB-231 breast 79.4% | RXF 393 renal 91.3% | SF-268 CNS 103% | SF-295 CNS 93.5% | SF-539 CNS 96.7% | UACC-257 melanoma 117% | M14 melanoma 96.7%

CCCCCCCCc1ccc(C(=O)Nc2ccc(C)c(OP(=O)(O)O)c2)cc1
inactive: NCI-H23 lung 101% | NCI-H226 lung 102% | NCI-H322M lung 111% | HOP-62 NSCLC 104% | NCI-H460 lung 110% | HOP-92 NSCLC 42% | NCI-H522 lung 82.1% | A549/ATCC NSCLC 105% | 786-0 renal 83.6% | COLO 205 colon 126% | DU-145 prostate 101% | K-562 leukemia 87% | MALME-3M melanoma 102% | MDA-MB-231 breast 97.3% | RXF 393 renal 113% | SF-268 CNS 83.1% | SF-295 CNS 91.2% | SF-539 CNS 93.4% | UACC-257 melanoma 102% | M14 melanoma 106%

COc1ccc(NC(=O)Cn2c(/C=C/c3cccc(OC)c3)nc3ccccc3c2=O)cc1
active: NCI-H226 lung 1.28% | HOP-62 NSCLC -11.5% | HOP-92 NSCLC 3.74% | 786-0 renal -70.7% | MDA-MB-231 breast -30.3% | RXF 393 renal -31.9% | SF-539 CNS -45.7%
inactive: NCI-H23 lung 40.8% | NCI-H322M lung 42.3% | NCI-H460 lung 15.2% | NCI-H522 lung 27.3% | A549/ATCC NSCLC 12.8% | COLO 205 colon 71.6% | DU-145 prostate 74.3% | K-562 leukemia 84% | MALME-3M melanoma 62.7% | SF-268 CNS 66.1% | SF-295 CNS 34.6% | UACC-257 melanoma 81.1% | M14 melanoma 61.2%

Cc1ccc(N=Nc2c(N)nn3c(-c4cc5ccccc5oc4=O)ccnc23)cc1
inactive: NCI-H23 lung 28% | NCI-H226 lung 33.4% | NCI-H322M lung 51.6% | HOP-62 NSCLC 48.5% | NCI-H460 lung 50% | HOP-92 NSCLC 49.9% | NCI-H522 lung 64.9% | A549/ATCC NSCLC 45.1% | 786-0 renal 53.4% | DU-145 prostate 43.7% | K-562 leukemia 40.7% | MALME-3M melanoma 67.1% | MDA-MB-231 breast 30.7% | SF-268 CNS 56.8% | SF-295 CNS 57.4% | UACC-257 melanoma 90.3% | M14 melanoma 46.6%
active: COLO 205 colon 6.35% | RXF 393 renal 7.4% | SF-539 CNS -3.24%

COc1cc(/C=C/C(=O)c2cnn(-c3cc(=O)[nH]c4ccc(Cl)cc34)c2C)cc(OC)c1OC
active: NCI-H23 lung -55.9% | NCI-H226 lung -24.2% | NCI-H322M lung 7.2% | HOP-62 NSCLC -68.3% | NCI-H460 lung -39.1% | HOP-92 NSCLC -11.9% | NCI-H522 lung -62.9% | A549/ATCC NSCLC -17.1% | 786-0 renal -43.9% | COLO 205 colon -67.7% | DU-145 prostate -72.8% | K-562 leukemia -12.4% | MALME-3M melanoma -20.4% | MDA-MB-231 breast -5.1% | RXF 393 renal -84.1% | SF-268 CNS -23.8% | SF-295 CNS -71.5% | SF-539 CNS -69.3% | UACC-257 melanoma -33.8% | M14 melanoma -49%
